Results filed as inconclusive are left out. Entries that show only a call come without a potency. The source made the active and inactive calls. Unless noted, the call rests on the fitted dose curve; in most records, active means well fitted curve in the direction sought with a large enough effect; inconclusive means small, poorly fitted or top-dose-only effect, or another doubt; inactive means no such curve, though single readings can be large; an effect the other way counts as inactive or inconclusive. Numbered stars: 1 amine (or outer) side, 2 acyl side, 3 side chain; on linkers, the order of the positions; unused ones are H or OH. Bridge positions count the residues as written; N and C are the ends. Square brackets hold non-standard residues; d marks the D form. Peptide text beside a SMILES is read from it. I, II: the chains in the order shown. Actinocin(9to1) = Cc1c2oc3c(C)ccc(C(=O)[*:1])c3nc-2c(C(=O)[*:2])c(N)c1=O; NMeV = CN[C@H](C(=O)O)C(C)C; Sar = CNCC(=O)O
Target: Mitogen-activated protein kinase 10 (Mus musculus) (UniProt Q61831)
Assay: JNK3 AlphaScreen Assay (AID 530; active means well fitted curve in either direction with a large enough effect, not every such curve was filed as active;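 further: kinase came from lysate of stimulated human HepG2 cells; signal reports phosphorylation of biotinylated GST-cJun 1-79 at Ser73 with 10 µM ATP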)
Conditions: JNK3 lysate, c-Jun phosphorylation; series mostly up to 25.6 µM
In short: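 Room-temperature AlphaScreen kinase assay; pre-activated HepG2 lysate as JNK3 source, biotin-GST-cJun(1-79) substrate, 10 uM ATP, compound 15 min preincubation.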
In the case of `C[C@]12CC[C@@H]3c4ccc(O)cc4CC[C@H]3[C@@H]1CC[C@@H]2O`, the outcome is reported as “inactive”.
With `C[C@@H]1CN(CCCn2c3ccccc3c3ccccc32)C[C@H](C)N1` the outcome was “inactive”.
For `C[C@@H](CN(C)C)CN1c2ccccc2Sc2ccccc21`, the outcome was “inactive”.
With `CN1[C@@H]2CC[C@H]1CC(OC(=O)c1c[nH]c3ccccc13)C2` (some centres not stated) the outcome was “inactive”.
In the case of `CCCCCCc1ccc(O)cc1O`, the outcome is reported as “inactive”.
With `CC(O)C(=O)O` (configuration not stated) the outcome was “inactive”.
For `Cc1cccc(C)c1NC(=O)CN1CCN(CCCC(c2ccc(F)cc2)c2ccc(F)cc2)CC1`, the outcome was “inactive”.
For `Nc1cc(Cl)c(NC2=NCCN2)c(Cl)c1`, the outcome was “inactive”.
For `C=CCc1ccc(O)c(OC)c1`, the outcome was “inactive”.
In the case of `CN(C)CCCOc1nn(Cc2ccccc2)c2ccccc12`, the outcome is reported as “inactive”.
With `CCCCCCC[N+](CC)(CC)CCCCc1ccc(Cl)cc1` the outcome was “inactive”.
For `CC(=O)c1ccc2c(c1)N(CCCN1CCC(CCO)CC1)c1ccccc1S2`, the outcome was “inactive”.
In the case of `CC[N+](CC)(CCNC(=O)C(=O)NCC[N+](CC)(CC)Cc1ccccc1Cl)Cc1ccccc1Cl`, the outcome is reported as “inactive”.
In the case of `Nc1ccc(C(=O)O)cc1`, the outcome is reported as “inactive”.

Tested on: not listed separately
Assay: Cell Viability - N2a (AID 540); further: nearly all actives have a fitted effect of over 45% in size; further: potency means the concentration at half of the fitted maximal effect
Conditions: N2a mouse neuroblastoma cell viability; activity change, negative = cytotoxicity: at 92.2 µM (top of the series)
In short: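 Mouse neuroblastoma N2a cells (1500/well) were preincubated 5 hr at 37 °C, then exposed to compounds for 40 hr at 37 °C in complete medium. Viability was read as intracellular ATP by CellTiter-Glo luminescence; AC50 from Hill fits.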
For `O=c1ccc2ccccc2o1`, the Potency was “inactive”.
For `CC/C(=C(/CC)c1ccc(O)cc1)c1ccc(O)cc1`, the activity change, negative = cytotoxicity was -83.5% (active).
With `COc1cccc2c1C(=O)c1c(O)c3c(c(O)c1C2=O)C[C@@](O)(C(=O)CO)C[C@@H]3O[C@H]1C[C@H](N)[C@H](O)[C@H](C)O1` the Potency was 0.398 µM (active).
With `O=C1OC(c2ccc(O)cc2)(c2ccc(O)cc2)c2ccccc21` the Potency was “inactive”.
With `O=C(O)CCCCC(=O)O` the Potency was “inactive”.
In the case of `COC1=CC(=O)C[C@@H](C)[C@]12Oc1c(Cl)c(OC)cc(OC)c1C2=O`, the Potency is reported as “inactive”.
For `CN(C)/N=N/c1nc[nH]c1C(N)=O`, the Potency was “inactive”.
With `Oc1c(I)cc(Cl)c2cccnc12` the Potency was 31.6 µM (active).
For `NC(=NCCCCCCN=C(N)/N=C(\N)Nc1ccc(Cl)cc1)/N=C(\N)Nc1ccc(Cl)cc1`, the Potency was 31.6 µM (active).
With `C[C@]12CC[C@@H]3c4ccc(O)cc4CC[C@H]3[C@@H]1CC[C@@H]2O` the Potency was “inactive”.
For `CC(O)C(=O)O` (configuration not stated), the Potency was “inactive”.
With `C=CCc1ccc(O)c(OC)c1` the Potency was “inactive”.
With `Nc1ccc(C(=O)O)cc1` the Potency was “inactive”.

Tested on: not listed separately
Assay: Cell Viability - NIH 3T3 (AID 541); further: nearly all actives have a fitted effect of over 25% in size; further: potency means the concentration at half of the fitted maximal effect
Conditions: NIH 3T3 cell viability, qHTS; activity change, negative = cytotoxicity: at 92.2 µM (top of the series)
In short: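 NIH 3T3 mouse embryo fibroblasts (1000 cells/well) were plated in complete medium and treated with compound for 40 hr at 37 °C. Viability was read as intracellular ATP by CellTiter-Glo luminescence; AC50 values came from Hill-equation fits of concentration-response data.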
In the case of `O=c1ccc2ccccc2o1`, the Potency is reported as “inactive”.
With `COc1cccc2c1C(=O)c1c(O)c3c(c(O)c1C2=O)C[C@@](O)(C(=O)CO)C[C@@H]3O[C@H]1C[C@H](N)[C@H](O)[C@H](C)O1` the Potency was 0.0794 µM (active).
With `O=C1OC(c2ccc(O)cc2)(c2ccc(O)cc2)c2ccccc21` the Potency was “inactive”.
For `O=C(O)CCCCC(=O)O`, the Potency was “inactive”.
For `COC1=CC(=O)C[C@@H](C)[C@]12Oc1c(Cl)c(OC)cc(OC)c1C2=O`, the Potency was “inactive”.
With `Oc1c(I)cc(Cl)c2cccnc12` the Potency was 5.01 µM (active).
In the case of `NC(=NCCCCCCN=C(N)/N=C(\N)Nc1ccc(Cl)cc1)/N=C(\N)Nc1ccc(Cl)cc1`, the Potency is reported as 31.6 µM (active).
With `CC(O)C(=O)O` (configuration not stated) the Potency was “inactive”.
In the case of `C=CCc1ccc(O)c(OC)c1`, the Potency is reported as “inactive”.
For `Nc1ccc(C(=O)O)cc1`, the Potency was “inactive”.

Tested on: not listed separately
Assay: Cell Viability - HUV-EC-C (AID 542); further: nearly all actives have a fitted effect of over 35% in size; further: potency means the concentration at half of the fitted maximal effect
Conditions: HUV-EC-C endothelial cell viability, qHTS; series mostly up to 92.2 µM
In short: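 HUV-EC-C normal human vascular endothelial cells, 1000 cells/well, pre-incubated 5 hr at 37 °C, then exposed to compounds for 40 hr at 37 °C in complete medium. Viability measured as intracellular ATP by CellTiter-Glo luminescence; AC50 from Hill fits.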
For `O=c1ccc2ccccc2o1`, the Potency was “inactive”.
In the case of `Cc1c2oc3c(C)ccc(C(=O)N[C@@H]4C(=O)N[C@H](C(C)C)C(=O)N5CCC[C@H]5C(=O)N(C)CC(=O)N(C)[C@@H](C(C)C)C(=O)O[C@@H]4C)c3nc-2c(C(=O)N[C@@H]2C(=O)N[C@H](C(C)C)C(=O)N3CCC[C@H]3C(=O)N(C)CC(=O)N(C)[C@@H](C(C)C)C(=O)O[C@@H]2C)c(N)c1=O` (I: T[dV]P[Sar][NMeV] / II: T[dV]P[Sar][NMeV]; ester I:1-I:C, II:1-II:C; linker I:N-II:N via Actinocin(9to1)), the Potency is reported as “inactive”.
For `O=C(O)CCCCC(=O)O`, the Potency was “inactive”.
In the case of `COC1=CC(=O)C[C@@H](C)[C@]12Oc1c(Cl)c(OC)cc(OC)c1C2=O`, the Potency is reported as “inactive”.
In the case of `CN(C)/N=N/c1nc[nH]c1C(N)=O`, the Potency is reported as “inactive”.
With `Oc1c(I)cc(Cl)c2cccnc12` the Potency was 31.6 µM (active).
For `NC(=NCCCCCCN=C(N)/N=C(\N)Nc1ccc(Cl)cc1)/N=C(\N)Nc1ccc(Cl)cc1`, the Potency was 39.8 µM (active).
With `C[C@]12CC[C@@H]3c4ccc(O)cc4CC[C@H]3[C@@H]1CC[C@@H]2O` the Potency was “inactive”.
In the case of `CCCCCCc1ccc(O)cc1O`, the Potency is reported as “inactive”.
In the case of `CC(O)C(=O)O` (configuration not stated), the Potency is reported as “inactive”.
With `C=CCc1ccc(O)c(OC)c1` the Potency was “inactive”.
For `Nc1ccc(C(=O)O)cc1`, the Potency was “inactive”.

Tested on: not listed separately
Assay: Cell Viability - H-4-II-E (AID 543); further: nearly all actives have a fitted effect of over 35% in size; further: potency means the concentration at half of the fitted maximal effect
Conditions: H-4-II-E rat hepatoma viability; series mostly up to 92.2 µM
In short: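 Rat hepatoma H-4-II-E cells (1500/well) were plated, incubated 5 hr at 37 °C, then exposed to compounds for 40 hr at 37 °C. Cellular ATP was read by CellTiter-Glo luminescence; AC50 came from Hill-equation fits of concentration-response data.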
For `O=c1ccc2ccccc2o1`, the Potency was “inactive”.
For `COc1cccc2c1C(=O)c1c(O)c3c(c(O)c1C2=O)C[C@@](O)(C(=O)CO)C[C@@H]3O[C@H]1C[C@H](N)[C@H](O)[C@H](C)O1`, the Potency was 25.1 µM (active).
For `Cc1c2oc3c(C)ccc(C(=O)N[C@@H]4C(=O)N[C@H](C(C)C)C(=O)N5CCC[C@H]5C(=O)N(C)CC(=O)N(C)[C@@H](C(C)C)C(=O)O[C@@H]4C)c3nc-2c(C(=O)N[C@@H]2C(=O)N[C@H](C(C)C)C(=O)N3CCC[C@H]3C(=O)N(C)CC(=O)N(C)[C@@H](C(C)C)C(=O)O[C@@H]2C)c(N)c1=O` (I: T[dV]P[Sar][NMeV] / II: T[dV]P[Sar][NMeV]; ester I:1-I:C, II:1-II:C; linker I:N-II:N via Actinocin(9to1)), the Potency was 0.00398 µM (active).
For `O=C1OC(c2ccc(O)cc2)(c2ccc(O)cc2)c2ccccc21`, the Potency was “inactive”.
For `O=C(O)CCCCC(=O)O`, the Potency was “inactive”.
For `COC1=CC(=O)C[C@@H](C)[C@]12Oc1c(Cl)c(OC)cc(OC)c1C2=O`, the Potency was 25.1 µM (active).
In the case of `CN(C)/N=N/c1nc[nH]c1C(N)=O`, the Potency is reported as 25.1 µM (active).
With `Oc1c(I)cc(Cl)c2cccnc12` the Potency was 50.1 µM (active).
In the case of `NC(=NCCCCCCN=C(N)/N=C(\N)Nc1ccc(Cl)cc1)/N=C(\N)Nc1ccc(Cl)cc1`, the Potency is reported as 31.6 µM (active).
For `CCCCCCc1ccc(O)cc1O`, the Potency was “inactive”.
With `CC(O)C(=O)O` (configuration not stated) the Potency was “inactive”.
In the case of `C=CCc1ccc(O)c(OC)c1`, the Potency is reported as “inactive”.
In the case of `Nc1ccc(C(=O)O)cc1`, the Potency is reported as “inactive”.

From PubChem BioAssay (NCATS)
